Measurements from PubChem BioAssay (NCI).
About 79,000 compounds went through this panel and 15% of them were active in at least one assay; those are over-represented in the sample as a whole. Calls of active or inactive are those of the source. Cut-off read from the data, not from the text of the source: active = growth inhibition above about 70%; inactive = the rest.

Legend:
[1] = NCI Yeast Anticancer Drug Screen. Data for the rad50 strain (AID 155);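 note: 0% = growth of vehicle-only cultures of the same strain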; conditions: S. cerevisiae rad50 strain growth inhibition, stronger effect = higher value
Outline: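 Inhibition values express reduced yeast growth in compound-treated cultures relative to vehicle-treated controls.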

[2] = NCI Yeast Anticancer Drug Screen. Data for the mec2-1 strain (AID 157); conditions: S. cerevisiae mec2-1 strain, stronger effect = higher value
Outline: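 Mutant yeast (mec2-1) grown with compound; growth inhibition relative to vehicle control reported.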

[3] = NCI Yeast Anticancer Drug Screen. Data for the sgs1 mgt1 strain (AID 161);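 note: 0% = growth of cultures given vehicle only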; conditions: S. cerevisiae sgs1 mgt1 strain, stronger effect = higher value
Outline: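 This yeast growth screen uses a strain with defined DNA-repair lesions; compound-treated growth is compared with vehicle-treated growth.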

[4] = NCI Yeast Anticancer Drug Screen. Data for the cln2 rad14 strain (AID 165);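 note: 0% = growth equal to vehicle treated cultures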; conditions: S. cerevisiae cln2 rad14 strain, stronger effect = higher value
Outline: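 Readout is yeast growth inhibition versus vehicle-treated controls, using a strain with cln2 and rad14 alterations exposed to compound.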

[5] = NCI Yeast Anticancer Drug Screen. Data for the bub3 strain (AID 167); conditions: S. cerevisiae bub3 mutant strain, stronger effect = higher value
Outline: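 Steps: expose the mutant yeast strain to compound; grow alongside vehicle-treated cultures; measure growth; express inhibition against the vehicle cultures.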

[6] = NCI Yeast Anticancer Drug Screen. Data for the mlh1 rad18 strain (AID 175); conditions: S. cerevisiae mlh1 rad18 strain growth inhibition, stronger effect = higher value
Outline: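 Genetically defined yeast (DNA repair-deficient) exposed to compounds; growth inhibition determined relative to vehicle.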

[7] = at 5.0 µM (retest, dose inferred, filed as 0.5)
[8] = at 50.0 µM (retest, dose inferred, filed as 5.0)

Measured: growth inhibition

CCCCCCCCCCCCCCCCOC[C@@H](COC(c1ccccc1)(c1ccccc1)c1ccccc1)O[P+](=S)OC (some centres not stated)
inactive: [1]; [7] 31% | [1]; [8] 67% | [1]; at 50.0 µM 62.4% | [2]; [7] 20% | [2]; [8] 39% | [3]; [7] 18% | [3]; [8] 55% | [4]; [7] 36% | [4]; [8] 29% | [5]; [7] 43% | [5]; [8] 58% | [6]; [7] 22% | [6]; [8] 32%
active: [2]; at 50.0 µM 85.8% | [3]; at 50.0 µM 86.5% | [4]; at 50.0 µM 77.6% | [5]; at 50.0 µM 82.4% | [6]; at 50.0 µM 91.1%

COc1ccc(O)c(/C=C/[N+](=O)[O-])c1
active: [1]; [8] 99% | [1]; at 50.0 µM 99.4% | [2]; [8] 99% | [2]; at 50.0 µM 98.8% | [3]; [8] 99% | [3]; at 50.0 µM 99.1% | [4]; [8] 98% | [4]; at 50.0 µM 99.2% | [5]; [8] 99% | [5]; at 50.0 µM 99.3% | [6]; [8] 99% | [6]; at 50.0 µM 98.9%
inactive: [1]; [7] 16% | [2]; [7] -1% | [3]; [7] 20% | [4]; [7] 5% | [5]; [7] 41% | [6]; [7] 21%

Cc1cc(N(CCCl)CCCl)ccc1C=Nc1ccc(-c2csc(Cc3ccccc3)n2)c(Cl)c1
inactive: [1]; [7] 5% | [2]; [7] -7% | [3]; [7] 2% | [4]; [7] -18% | [5]; [7] 6% | [6]; [7] -17%
active: [1]; [8] 89% | [1]; at 50.0 µM 92.7% | [2]; [8] 96% | [2]; at 50.0 µM 94.5% | [3]; [8] 97% | [3]; at 50.0 µM 94.2% | [4]; [8] 91% | [4]; at 50.0 µM 91.1% | [5]; [8] 94% | [5]; at 50.0 µM 89.2% | [6]; [8] 94% | [6]; at 50.0 µM 93.7%

O=P(O)(Oc1ccccc1)Oc1ccccc1.[Ag]
active: [1]; [8] 71% | [1]; at 50.0 µM 92.2% | [2]; [8] 87% | [2]; at 50.0 µM 94% | [3]; [7] 99% | [3]; [8] 98% | [3]; at 50.0 µM 94% | [4]; [7] 70% | [4]; [8] 99% | [4]; at 50.0 µM 93% | [5]; [7] 100% | [5]; [8] 99% | [5]; at 50.0 µM 92.8% | [6]; [8] 86% | [6]; at 50.0 µM 92.3%
inactive: [1]; [7] 36% | [2]; [7] 37% | [6]; [7] 37%

CC(=O)C(CN1CCOCC1)C(c1ccccc1)c1c(O)c2ccccc2oc1=O (configuration not stated)
inactive: [1]; [7] 7% | [1]; at 50.0 µM -1.6% | [2]; [7] 5% | [2]; at 50.0 µM -12.3% | [3]; [7] 3% | [3]; at 50.0 µM 9.4% | [4]; [7] 5% | [4]; at 50.0 µM 0.25% | [5]; [7] 22% | [5]; at 50.0 µM 21.9% | [6]; [7] 6% | [6]; at 50.0 µM -13.5%
active: [1]; [8] 73% | [2]; [8] 75% | [3]; [8] 80% | [4]; [8] 79% | [5]; [8] 83% | [6]; [8] 81%

CC(=O)OCC1(N2CCCC2)CCCCC1
inactive: [1]; [7] -3% | [1]; [8] 2% | [1]; at 50.0 µM 5.05% | [2]; [7] 2% | [2]; [8] -3% | [2]; at 50.0 µM 5.35% | [3]; [7] -3% | [3]; [8] 16% | [3]; at 50.0 µM 43.4% | [4]; [7] -5% | [4]; [8] -17% | [4]; at 50.0 µM 0.45% | [5]; [7] -10% | [5]; [8] -10% | [5]; at 50.0 µM 23.6% | [6]; [7] -16% | [6]; [8] -6% | [6]; at 50.0 µM -16.6%

CCCCCCCCCCCCCC(=O)[O][Hg][c]1ccccc1
active: [1]; [7] 99% | [1]; [8] 93% | [1]; at 50.0 µM 99.5% | [2]; [7] 100% | [2]; [8] 99% | [2]; at 50.0 µM 99.6% | [3]; [7] 100% | [3]; [8] 99% | [3]; at 50.0 µM 99.6% | [4]; [7] 99% | [4]; [8] 98% | [4]; at 50.0 µM 99.6% | [5]; [7] 99% | [5]; [8] 99% | [5]; at 50.0 µM 99.5% | [6]; [7] 99% | [6]; [8] 99% | [6]; at 50.0 µM 99.6%

CCCCSc1ccc(C(SCCN(CC)CC)c2ccccc2)cc1 (configuration not stated)
inactive: [1]; [7] 12% | [2]; [7] 11% | [3]; [7] 45% | [4]; [7] 32% | [5]; [7] 36% | [6]; [7] 27%
active: [1]; [8] 99% | [1]; at 50.0 µM 99.8% | [2]; [8] 100% | [2]; at 50.0 µM 99.8% | [3]; [8] 100% | [3]; at 50.0 µM 99.8% | [4]; [8] 99% | [4]; at 50.0 µM 99.8% | [5]; [8] 99% | [5]; at 50.0 µM 99.7% | [6]; [8] 99% | [6]; at 50.0 µM 99.7%

COc1ccc(P2(=S)Oc3ccc(C(c4ccccc4)(c4ccccc4)c4ccccc4)cc3O2)cc1 (configuration not stated)
inactive: [1]; [7] 36% | [1]; at 50.0 µM 38.6% | [2]; [7] 11% | [2]; at 50.0 µM 64.3% | [3]; [7] 34% | [3]; at 50.0 µM 54.7% | [4]; [7] 24% | [4]; at 50.0 µM 63.2% | [5]; [7] 7% | [5]; at 50.0 µM 48.9% | [6]; [7] 34% | [6]; at 50.0 µM 58.1%
active: [1]; [8] 96% | [2]; [8] 98% | [3]; [8] 96% | [4]; [8] 98% | [5]; [8] 98% | [6]; [8] 98%
